Measurements published in PubChem BioAssay AID1985 (Southern Research Specialized Biocontainment Screening …, 2009).
About 1,000 (43%) of roughly 2,300 compounds were called active. The set was probably picked from earlier hits. The list shows a part of the results. Results with a measured potency or affinity are listed apart. Values without a mark were called inactive. No rule for the calls is given here.

Experiment: modified counter assay using GFP fluorescence, PhoP regulon inhibitor project, dose response (AID 1985)
Details: S. Typhi, 4 h; series mostly up to 150 µM; inhibition: at the top concentration

Row | Compound | inhibition [%]
1 | COC(=O)CNc1n[nH]c(=S)[nH]c1=O | 25.4
2 | COc1ccc(C(=O)C[n+]2cc(Br)cc3ccccc32)cc1[N+](=O)[O-] | 4.84
3 | O=C(C[n+]1cc(Br)cc2ccccc21)c1ccc(F)cc1 | 21.7
4 | CCOCCCNC(=O)CN1CCN(Cc2ccccc2C)C1=O | -10.6
5 | COC(=O)c1c(-c2cccc(C)c2)csc1N | 7.62
6 | COC(=O)c1cc2ccsc2n1CC(=O)N(C)c1ccccc1 | 22.5
7 | CC(C)(C)CC(=O)Nc1nnc(SCC(=O)N2CCCCC2)s1 | 19.3
8 | Cc1nc(C)c(-c2ccc(SCc3ccccc3C)nn2)s1 | 1.29
9 | COc1ccc(-c2nnc(SC(C)C(=O)Nc3nccs3)n2Cc2ccccc2)cc1OC (configuration not stated) | -11.8
10 | CC1=C(C#N)CCC(=O)N1Cc1c(C)cc(C)cc1C | 16.8
11 | COc1ccc(Cl)cc1NC(=O)c1cc(-c2ccccc2)on1 | -9.57
12 | CC(Oc1ccc(Br)cc1)c1nc2c3ccccc3nc(=S)n2[nH]1 (configuration not stated) | 36.7
13 | COc1ccc(NC(=O)Cn2cnc3c(cnn3C(C)(C)C)c2=O)cc1OC | -7.57
14 | COc1ccc(-n2nnc3c(SCC(=O)N4CCCc5ccccc54)ncnc32)cc1 | -1.62
15 | Cc1ccn2cc(C(=O)Nc3nnc(C)s3)nc2c1 | 8.12
16 | Cc1cc(C(=O)OCC(=O)Nc2cccc(S(=O)(=O)N3CCOCC3)c2)c(C)o1 | -14.2
17 | C#CCOCCOCCOCCNc1nc(N2CCN(C(=O)[C@H](CCCCN)n3cc([C@@H](N)CO)nn3)CC2)nc(N2CCN(C(=O)[C@H](Cc3cc4ccccc4[nH]3)n3cc([C@@H](N)Cc4ccc(O)cc4)nn3)CC2)n1 | 6.35
18 | C#CCOCCOCCOCCNc1nc(N2CCN(C(=O)C(Cc3cc4ccccc4[nH]3)n3cc(C(N)C(C)CC)nn3)CC2)nc(N2CCN(C(=O)C(Cc3cc4ccccc4[nH]3)n3cc(C(N)C(C)CC)nn3)CC2)n1 (configuration not stated) | 4.82
19 | Nc1ccc(C(O)(C(F)(F)F)C(F)(F)F)cc1 | -17.8
20 | C#CCOCCOCCOCCNc1nc(N2CCN(C(=O)C(Cc3ccc(O)cc3)n3cc(C(N)CC(C)C)nn3)CC2)nc(N2CCN(C(=O)C(Cc3cc4ccccc4[nH]3)n3cc(C(N)Cc4ccc(O)cc4)nn3)CC2)n1 (configuration not stated) | -16.3
21 | C#CCOCCOCCOCCNc1nc(N2CCN(C(=O)[C@H](Cc3ccc(O)cc3)n3cc([C@@H](N)C(C)CC)nn3)CC2)nc(N2CCN(C(=O)[C@H](Cc3cc4ccccc4[nH]3)n3cc([C@@H](N)Cc4ccc(O)cc4)nn3)CC2)n1 (some centres not stated) | -18.6
22 | C#CCOCCOCCOCCNc1nc(N2CCN(C(=O)[C@H]([C@@H](C)CC)n3cc([C@@H](N)CO)nn3)CC2)nc(N2CCN(C(=O)[C@H](Cc3cc4ccccc4[nH]3)n3cc([C@@H](N)Cc4ccc(O)cc4)nn3)CC2)n1 | 14.7
